# Screening results as filed in PubChem BioAssay.
# Fam108B inh: counter-screen for RBBP9 inhibitors: inhibitors of mouse Fam108B | recombinant Fam108B, FP-Rh probe fluorescence polarization | inhibition, % at 9.51 µM | 300,000 tested, 0.33% active;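 active means inhibition above the screen mean inhibition plus 3 SD, computed separately per campaign, cut at about 18% in these data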;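 further: inhibitors lower polarization as less probe binds the enzyme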
# SIAE inh: inhibitors of human sialic acid acetylesterase SIAE | Q9HAT2 | SIAE FP-Rh probe binding, fluorescence polarization | inhibition, % at 9.66 µM | 370,000 tested, 0.69% active | AID 1053197;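 active means inhibition above a cutoff: mean of compounds within the control limits plus 3 SD of those, cut at about 17% in these data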;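 further: 0% = plate median of compound wells and 100% = probe without SIAE protein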
# TCR CD3 inh: human TCR-CD3 binding inhibition. inhibition, % at 9.4 µM. 360,000 tested, 0.37% active. AID 651800. TAMRA-labeled TCR probe fluorescence, biochemical; in the data active means inhibition above about 19%;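 further: recombinant mutant TCR 2C K166C tagged with TAMRA read by polarization; 0% = receptor in buffer alone and 100% = receptor with positive control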
# PRMT1 FP inh: PRMT1 (human) inhibition, primary screen. Q99873. inhibition, % at 2.79 µM. recombinant PRMT1, activity-based probe fluorescence polarization. AID 652257. 370,000 tested, 1.3% active;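 active means inhibition above about 21% made by adding two undisclosed values, limit read from the data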
# PME-1 primary: PME-1 (human) inhibition; AID 2130; 320,000 tested, 0.53% active; inhibition, % at 5.9 µM; recombinant PME-1, FP-Rh probe fluorescence polarization; Q9Y570;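 active means inhibition above the campaign mean of all compounds plus 3 SD, cut at about 26% in these data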;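 further: competitive labeling of PME-1 active site by serine hydrolase directed probe; 0% = PME-1 with DMSO and 100% = wells lacking PME-1 enzyme; inhibitors block probe labeling so polarization falls and inhibition rises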
# PAD4 inh: inhibitors of human PAD4; Q9UM07; inhibition, % at 6.36 µM; AID 485272; 330,000 tested, 0.41% active; recombinant PAD4, RCA probe fluorescence polarization;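 active means percent inhibition above a cutoff equal to the mean of all tested compounds plus 3 SD, cut at about 15% in these data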;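 further: 0% = PAD4 with RCA probe and DMSO and 100% = probe without PAD4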
# Target sequence (Q9UM07 whole entry, looked up): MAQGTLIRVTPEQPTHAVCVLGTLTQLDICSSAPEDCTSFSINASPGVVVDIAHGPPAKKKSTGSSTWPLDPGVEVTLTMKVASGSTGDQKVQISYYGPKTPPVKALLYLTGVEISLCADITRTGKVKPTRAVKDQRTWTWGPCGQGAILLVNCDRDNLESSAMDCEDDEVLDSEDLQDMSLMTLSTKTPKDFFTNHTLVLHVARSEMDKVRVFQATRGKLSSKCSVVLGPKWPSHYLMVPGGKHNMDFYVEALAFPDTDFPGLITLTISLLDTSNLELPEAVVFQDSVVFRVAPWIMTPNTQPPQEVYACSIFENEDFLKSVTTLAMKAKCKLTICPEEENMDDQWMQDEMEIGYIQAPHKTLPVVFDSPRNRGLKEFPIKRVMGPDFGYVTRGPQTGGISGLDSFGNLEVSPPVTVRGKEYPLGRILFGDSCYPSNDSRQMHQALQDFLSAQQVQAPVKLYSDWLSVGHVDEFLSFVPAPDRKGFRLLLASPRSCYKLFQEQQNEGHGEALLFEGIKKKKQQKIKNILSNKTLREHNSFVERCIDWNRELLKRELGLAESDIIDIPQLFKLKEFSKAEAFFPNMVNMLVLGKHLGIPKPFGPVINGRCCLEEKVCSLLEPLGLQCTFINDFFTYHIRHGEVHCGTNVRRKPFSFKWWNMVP
# PRMT1 inh conf: PRMT1 (human) inhibition, FP confirmation | 3,300 tested, 42% active | recombinant His-PRMT1, activity-based probe fluorescence polarization | inhibition, % at 2.79 µM | AID 687036 | shares compounds with PRMT1 FP inh;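 active means mean inhibition across replicates above the hit cutoff derived for the earlier primary screen, cut at about 22% in these data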
# An asterisk follows results filed as active; nt = not tested or not shown. Most compounds without a hit are left out; they make up all but 2.6% or so of the library.
SMILES,Fam108B inh,SIAE inh,TCR CD3 inh,PRMT1 FP inh,PME-1 primary,PAD4 inh,PRMT1 inh conf
Cc1onc(-c2ccc(Cl)cc2)c1-c1ccn(S(=O)(=O)c2ccccc2)n1,nt,-5,nt,-1,nt,nt,nt
COc1cc(/C=N/Nc2ccccn2)ccc1O,0,10,2,-3,-6,4,nt
CCOC(=O)[C@]12CCCC3=C1N(CCC3)C(=O)[C@@H](CC(=O)NCC1CCCCC1)C2,nt,1,nt,-5,nt,nt,nt
O=C(OCC(=O)N1N=C(c2ccc(Cl)cc2)CC1c1ccco1)c1cncc(Br)c1 (centres undefined),nt,6,0,34*,nt,-2,5
Cc1cc(C)c(NC(=O)c2ccc3c(c2)NC(=O)C(C)S3)c(C)c1 (centres undefined),nt,4,-7,1,-4,-1,nt
COc1ccc(-n2c(Cc3cccn3C)nnc2SCC(=O)N2CCC(C)CC2)cc1,-2,6,2,-3,-3,-4,nt
Cc1ccc(-c2cc(C(=O)Nc3nccs3)c3ccccc3n2)c(C)c1,-3,-12,0,2,-11,2,nt
CCn1c(SCC(=O)Nc2ccc(-c3nc4ccc(C)cc4s3)cc2)nnc1-c1ccccc1,3,nt,nt,nt,-8,-2,nt
COc1ccc(OC)c(S(=O)(=O)Nc2ccc(C(=O)Nc3cc(C)on3)cc2)c1,nt,1,nt,-3,nt,nt,nt
CC(C)n1cc(/C=N/Nc2ccc(C(=O)O)cc2)c2ccccc21,5,9,-4,26*,1,-8,4
COCCN(C)Cc1nc(C(c2ccccc2)c2ccccc2)no1,5,-2,3,-2,1,-3,nt
CN1CCN(C(=S)c2ccc(Br)cc2)CC1,-1,-6,0,41*,-1,-5,44*
O=C(O)CNc1nc(-c2ccccc2)c2cc([N+](=O)[O-])ccc2n1,3,3,9,26*,-6,-3,30*
O=C(CSS(=O)(=O)O)N1CCN(C(=O)c2ccoc2)CC1,0,-1,3,45*,-4,7,29*
Cc1[nH]c(=S)c(C#N)c(-c2ccccc2)c1C(=O)Nc1ccccc1,0,-8,0,36*,-7,-14,14
S=C(Nc1ccccc1)Nc1ccccn1,nt,4,2,2,nt,nt,nt
Nc1ccccc1Sc1ccc(C(=O)c2ccccc2C(=O)O)cc1[N+](=O)[O-],3,12,-12,72*,3,10,19
C1=C(c2ccc(-c3ccccc3)cc2)Nc2ncnn2C1c1ccco1 (centres undefined),nt,-12,4,39*,nt,nt,22*
O=C(Nc1ccc(C(O)(C(F)(F)F)C(F)(F)F)cc1)c1ccccc1C(F)(F)F,nt,-6,nt,3,nt,nt,nt
CCCc1cc(=O)[nH]c(SCC(=O)Nc2c(C)cccc2C)n1,1,nt,nt,nt,-4,-2,nt
C[C@H]1[C@@H](NC(=O)C2CCOC2)CC[C@@]23CCCN2C(=O)CCC[C@@H]13 (some centres undefined),nt,1,nt,-1,nt,nt,nt
O=C(O)c1cc([N+](=O)[O-])c(Sc2nc3ccccc3[nH]2)c([N+](=O)[O-])c1,2,2,4,11,4,-1,nt
COc1ccc(CCN2C(=O)C=CC2=O)cc1OC,nt,5,-4,89*,nt,nt,84*
O=c1cc(-c2ccccc2)oc2c1ccc1ccccc12,nt,-11,1,1,nt,nt,nt
O=CN1CCc2scc[n+]2-c2ccccc21,0,-3,4,41*,-7,3,30*
SMILES,Fam108B inh,SIAE inh,TCR CD3 inh,PRMT1 FP inh,PME-1 primary,PAD4 inh,PRMT1 inh conf
COC(=O)[C@]12C[C@H](CC(=O)NCCCN3CCCC3=O)C(=O)N(Cc3ccco3)C1=C[C@H](C(C)(C)C)O[C@@H]2C,nt,-4,nt,-1,nt,nt,nt
NNc1nc2ccccc2nc1C(F)(F)F,2,7,-7,18,4,1,nt
C/C=C/c1ccc([C@@H]2[C@H](CO)N(S(C)(=O)=O)[C@H]2CN(C)C(=O)CC)cc1,nt,10,nt,-1,nt,nt,nt
CCOc1ccccc1NC(=O)CSc1nnc(SCc2ccccc2)s1,nt,3,nt,-9,nt,nt,nt
CC(=O)N(c1ccc2oc(=O)sc2c1)S(=O)(=O)c1cccs1,3,0,-5,94*,-5,12,57*
COc1cc(N=c2ssnc2Cl)c(OC)cc1Cl,4,16,-2,94*,-4,1,91*
CCn1c(=O)c(-c2cc(=O)[nH][nH]2)c(O)c2ccccc21,5,-1,12,7,4,8,nt
Cc1oc(=O)c(NC(=O)c2ccc(Cl)cc2)cc1C(=O)c1ccccc1,0,5,2,42*,-15,-2,21
COC(=O)c1c(N2C(=O)CC(Sc3ccccc3C(=O)O)C2=O)sc2c1CCCC2 (centres undefined),-1,-2,-8,55*,-2,10,48*
C=CCn1c(COc2ccc(Cl)cc2)nnc1SCC(=O)c1ccc(-c2ccccc2)cc1,nt,0,nt,8,nt,nt,nt
CCCOc1ccc(N2C(=O)CC(NCc3cccnc3)C2=O)cc1 (centres undefined),-1,4,2,19,-4,-2,nt
COc1ccccc1N1CSC2=C(C#N)C(c3ccc(SC)cc3)CC(=O)N2C1 (centres undefined),0,-17,6,39*,0,-6,64*
CC(C)C[C@@H]1COc2cc(Br)ccc2S(=O)(=O)N1Cc1cn(Cc2ccc(F)cc2)nn1,nt,-1,nt,0,nt,nt,nt
Cc1ccc(S(=O)(=O)NNc2nc3ccccc3nc2C(F)(F)F)cc1,5,0,0,81*,4,-5,18
COC(=O)[C@@]1(Sc2ccc(C)cc2)CC(=O)N(c2ccc(Cl)cc2)[C@@H]1c1ccccc1,nt,-6,4,0,nt,nt,nt
CC(C)CNS(=O)(=O)/C=C/c1cc2c(cc1CNC(=O)OC(C)(C)C)OCO2,nt,13,nt,0,nt,nt,nt
O=C(NCCOc1ccccc1)C1Nc2ccc(OC(F)(F)F)cc2C2C=CCC12 (centres undefined),-2,6,4,9,3,-2,nt
O=C(Nc1ccncc1)c1ccc(Cl)c(Cl)c1,3,2,5,28*,-5,-5,-5
COc1ccc(OC)c(C2CC(=O)N3CN(c4cccc(Cl)c4C)CSC3=C2C#N)c1 (centres undefined),0,-2,0,45*,-3,-3,64*
Cc1ccc2c(CC(=O)N(C)c3c(N)n(Cc4ccccc4)c(=O)[nH]c3=O)coc2c1,-2,0,8,94*,-8,4,-2
